Source: PubChem BioAssay AID720517 (National Center for Advancing Translational Sciences (NCATS), 2013)
Results filed as inconclusive are left out. Where a call stands in place of a potency, no number is given. Activity calls are given as the source filed them. Calls come from the whole dose curve; as a rule, active = well fitted activation curve with a large enough effect; inconclusive = small, poorly fitted or top-dose-only effect; inactive = flat fitted curve, though single readings scatter.

Test: qHTS for Inhibitors of Cell Surface uPA Generation: FP59 Counterscreen for Cherry-picked Compounds
Conditions: FP59 anthrax toxin cytotoxicity counterscreen, cells; series mostly up to 115 µM
With Cc1nc([N+](=O)[O-])cn1CCCCN1C(=O)c2ccccc2C1=O the Potency was “inactive”.
For COc1ccc(N2CCN(C(=O)COc3ccc4c(C)c(C)c(=O)oc4c3C)CC2)cc1, the Potency was “inactive”.
In the case of CNC(=O)[C@@H]1CCC(=O)N1, the Potency is reported as “inactive”.
For CCc1ccccc1N1C(=O)CC(Sc2nccc(C)n2)C1=O (centres undefined), the Potency was “inactive”.
For O=C(NC[C@H]1CCCO1)c1cccc2c1C(=O)c1ccc(-c3ccc(F)cc3OCc3ccccc3)cc1S2(=O)=O, the Potency was “inactive”.
With CCOC(=O)CC(=O)CSc1nc2c(C)c(C)ccc2cc1C the Potency was “inactive”.
In the case of O=C(c1cc(COc2ccc(F)cc2Cl)on1)N1CCCCCC1, the Potency is reported as “inactive”.
For O=C(CN1CCCC1)Nc1cccc(Cl)c1Cl, the Potency was “inactive”.
For CN(C)C(=O)NC(NC(=S)Nc1ccccc1)C(Cl)(Cl)Cl (centres undefined), the Potency was “inactive”.
For CCC(=O)N(Cc1cc2ccc(C)cc2[nH]c1=O)c1ccccc1OC, the Potency was “inactive”.
With CCOc1ccc(-n2cnc3scc(-c4ccc(OC)c(OC)c4)c3c2=O)cc1 the Potency was “inactive”.
With CC(C)(C)NC(=O)C(c1cccs1)N(C(=O)c1csnn1)c1ccccc1F (centres undefined) the Potency was “inactive”.
In the case of COc1ccc(/C(C)=N/N2CCOCC2)c(O)c1, the Potency is reported as “inactive”.
With CCOC(=O)Cn1c(=O)cc(C)c2cccc(C)c21 the Potency was “inactive”.
In the case of COc1cc(/C=N/NC(=O)c2cc(-c3ccco3)nc3ccccc23)cc(OC)c1O, the Potency is reported as “inactive”.
In the case of CCCOc1ccc(CC2CCC(=O)NC2=O)cc1 (centres undefined), the Potency is reported as “inactive”.
In the case of CCC(C(=O)NCc1ccc(C)cc1)c1ccccc1 (centres undefined), the Potency is reported as “inactive”.
With COCCN(CCOC)c1nc(-c2ccc(C)cc2)nc2ccccc12 the Potency was “inactive”.
For CCOC(=O)N1CCN(c2c(NCCCN3CCCCCC3)c(=O)c2=O)CC1, the Potency was “inactive”.
With COc1ccc(Cl)cc1NC(=O)CSc1nc(=O)n(CCN(C)C)c2c1CCCC2 the Potency was “inactive”.
With COCCn1c(SCC(=O)Nc2ccc(F)cc2)nc2ccccc2c1=O the Potency was “inactive”.
In the case of O=C1C[C@@H]2CCN3C(=O)CCC[C@@H]([C@H]23)[C@H]1Cc1ccccc1, the Potency is reported as “inactive”.
For CC(CCc1ccccc1)NC(=O)c1ccc(NC(=O)c2cccc(Br)c2)cc1 (centres undefined), the Potency was “inactive”.
In the case of COc1ccc(C2=Nc3ccccc3C2(O)CCN2C(=O)c3ccccc3C2=O)cc1 (centres undefined), the Potency is reported as “inactive”.
In the case of COc1cc(C(C)=O)ccc1OCc1cn(CC(=O)c2ccc(O)cc2)nn1, the Potency is reported as “inactive”.
In the case of O=C(Nc1cccc(C2=NCCN2)c1)Nc1cccc(C2=NCCN2)c1, the Potency is reported as “inactive”.
In the case of Cc1cc(N)n(Cc2ccc(Cl)cc2)n1, the Potency is reported as “inactive”.
For O=C(NCCS(=O)(=O)N1CCC2(CC1)OCCO2)c1ccc(F)cc1, the Potency was “inactive”.
In the case of Cc1[nH]c2ccccc2c1C(=O)C(C)OC(=O)c1ccccc1NCCO (centres undefined), the Potency is reported as “inactive”.
With O=C1[C@H]2[C@@H](c3ccc(F)cc3)N3C(=O)N(c4ccccc4)C(=O)[C@@]3(Cc3ccc(Cl)cc3)[C@H]2C(=O)N1C1CCCCC1 the Potency was “inactive”.
In the case of COc1ccc(CCNC(=O)COC(=O)CNS(=O)(=O)c2ccc(SC)c([N+](=O)[O-])c2)cc1, the Potency is reported as “inactive”.
For COc1ccc(OC)c(S(=O)(=O)N2CCC(NC(=O)c3ccccc3)CC2)c1, the Potency was “inactive”.
With c1ccc(C2[C@H]3CN(Cc4cccnc4)[C@H](c4ccccc4)C34CC2(c2ccccc2)C4)cc1 (some centres undefined) the Potency was “inactive”.
For Cc1nn(CC(=O)OCC(=O)NC(C)c2ccccc2)c(C)c1[N+](=O)[O-] (centres undefined), the Potency was “inactive”.
With CC1CCCN(C(=O)c2ccc(CNc3c(N4CCCCC4)c(=O)c3=O)cc2)C1 (centres undefined) the Potency was “inactive”.
For CC(C)OC(=O)c1ccc(N2CCN(c3ccccc3F)CC2)nc1, the Potency was “inactive”.
For Cc1nc(NC(=O)CSc2nnc(C3CC3)n2C)sc1C(=O)N(C)C, the Potency was “inactive”.
With CCc1ccc(N2CC(C(=O)Nc3ccc4c(c3)OCO4)CC2=O)cc1 (centres undefined) the Potency was “inactive”.
In the case of COc1cc2cc(CN(CCN3CCOCC3)C(=O)Nc3ccc(F)cc3)c(=O)[nH]c2cc1OC, the Potency is reported as “inactive”.
